Results published in PubChem BioAssay (NCI).
The panel holds about 83,000 compounds, 20% with a hit somewhere; the sample as a whole holds those more often.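 Note: values are percent growth. 100 is the growth of untreated cells, values between 100 and 0 indicate rising inhibition; between -100 and 0 indicates cell death.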 A number with no mark means an inactive call. Calls of active or inactive are those of the source. The calls were made as follows: active = growth percent below 10; inactive = the rest.

Assays:
Assay in all cases: NCI-60 one-dose screen, 48 h (100 = growth as untreated, 0 = no growth, -100 = all killed)
Settings in all cases: 10 µM unless noted
SK-MEL-2 melanoma = test system: SK-MEL-2 melanoma
EKVX NSCLC = test system: EKVX NSCLC
UO-31 renal = test system: UO-31 renal
TK-10 renal = test system: TK-10 renal
ACHN renal = test system: ACHN renal
CAKI-1 renal = test system: CAKI-1 renal
A498 renal = test system: A498 renal
CCRF-CEM leukemia = test system: CCRF-CEM leukemia
MOLT-4 leukemia = test system: MOLT-4 leukemia
SR leukemia = test system: SR leukemia
RPMI-8226 leukemia = test system: RPMI-8226 leukemia
OVCAR-8 ovarian = test system: OVCAR-8 ovarian
OVCAR-5 ovarian = test system: OVCAR-5 ovarian
OVCAR-4 ovarian = test system: OVCAR-4 ovarian
SK-OV-3 ovarian = test system: SK-OV-3 ovarian
IGROV1 ovarian = test system: IGROV1 ovarian
OVCAR-3 ovarian = test system: OVCAR-3 ovarian
HS 578T breast = test system: HS 578T breast
NCI/ADR-RES ovarian = test system: NCI/ADR-RES ovarian
SN12C renal = test system: SN12C renal

Row | Structure (SMILES) | growth (SK-MEL-2 melanoma) | growth (EKVX NSCLC) [%] | growth (UO-31 renal) | growth (TK-10 renal) | growth (ACHN renal) | growth (CAKI-1 renal) | growth (A498 renal) | growth (CCRF-CEM leukemia) | growth (MOLT-4 leukemia) | growth (SR leukemia) | growth (RPMI-8226 leukemia) | growth (OVCAR-8 ovarian) | growth (OVCAR-5 ovarian) | growth (OVCAR-4 ovarian) | growth (SK-OV-3 ovarian) | growth (IGROV1 ovarian) | growth (OVCAR-3 ovarian) | growth (HS 578T breast) | growth (NCI/ADR-RES ovarian) | growth (SN12C renal)
1 | CCCCCCCCOc1cccc(S(=O)(=O)Nc2ccc(C)cc2C(=O)O)c1 | 89.7% | 92.8 | 85.9% | 102% | 98.1% | 85.8% | 107% | 72.5% | 90.5% | 90% | 64.5% | 95.6% | 114% | 90.1% | 108% | 99.7% | 102% | 106% | 97.6% | 
2 | CCCSc1nc(NCCc2c[nH]c3ccccc23)c(C#N)c(-c2ccc(F)cc2)n1 | 92% | 50.8 | 68.7% | 91.6% | 59.2% | 52.3% | 96.8% | 33.6% | 42.5% | 6.1% (active) | 38.4% | 65.2% | 82.6% | 70.7% |  | 85.8% | 84.9% | 34.9% | 49.5% | 
3 | COc1ccc(-c2nc(SC(C)C)nc(NCCc3c[nH]c4ccccc34)c2C#N)cc1 | 74.6% | 30.4 | 40% | 90.6% | 48.9% | 43% | 65.9% | 18.5% | 18.1% | 2.63% (active) | 16.3% | 66.5% | 65.4% | 57.1% | 72% | 94.3% | 63.8% | 36.3% | 32.5% | 
4 | Cn1cc(-c2cc3nc(-c4cn(C)c5ncccc45)cc(N)n3n2)c2cc(Cl)ccc21 | -80% (active) |  | -87.5% (active) | -83.2% (active) | -94.4% (active) | -46.9% (active) | -75.9% (active) | -14.4% (active) | -45.7% (active) | -54.7% (active) | -13.9% (active) | -41.4% (active) | 0.37% (active) | -16.5% (active) | -67.7% (active) | -82.7% (active) | -75% (active) | -29.7% (active) |  | -93.8% (active)
5 | CC(=O)OC[C@@]1(C)C2CC[C@]3(C)C(CC=C4C5CC(C)(C)CC[C@]5(C(=O)Nc5ccc(C)cc5)CC[C@]43C)[C@@]2(C)C[C@@H](OC(C)=O)[C@@H]1OC(C)=O (some centres not stated) | 39.4% | 32.4 | 40.9% | 53.2% | 38.9% | 45.8% | 67.1% | 32.8% | 34.4% | 30.9% | 13.8% | 40.3% | 95.2% | 40.2% | 54.3% | 60.9% | 48.9% | 86% | 40.4% | 
6 | CC(=O)OC[C@@]1(C)C2CC[C@]3(C)C(CC=C4C5CC(C)(C)CC[C@]5(C(=O)Nc5cccc(C)c5)CC[C@]43C)[C@@]2(C)C[C@@H](OC(C)=O)[C@@H]1OC(C)=O (some centres not stated) | 38.7% | 30.7 | 37.4% | 52.9% | 38.8% | 42.2% | 59.6% | 30.4% | 30.7% | 30% | 15.9% | 39.7% | 81.2% | 38.6% | 59.7% | 61.8% | 47.5% | 77% | 36.2% | 
7 | COc1ccc(N2N=C(c3ccc4c(c3)OCO4)CC2c2cccc(NC(=O)CCCNS(=O)(=O)c3ccc(F)cc3)c2)cc1 (configuration not stated) | 73.5% | 52.1 | 56.2% | 66.8% | 59.2% | 49% | 67.6% | 53.5% | 33.4% | 18.3% | 39.4% | 78.8% | 99.2% | 57.5% | 83.5% | 90.7% | 81.3% | 67.2% | 84.5% | 
8 | CC(C)Sc1nc(NCCc2c[nH]c3ccccc23)c(C#N)c(-c2ccc(F)cc2)n1 | 70.3% | 32.7 | 44.8% | 96.3% | 51.7% | 42.7% | 42.4% | 11.7% | 12% | -19.8% (active) | 14.1% | 57.3% | 81.9% | 59.1% | 76.9% | 90.4% | 58.1% | 43% | 29.5% | 
9 | CCN(CC)CCOc1ccc(Nc2ncc3cc(-c4ccc(O)c(C#N)c4)c(=O)n(C)c3n2)cc1 | 105% |  | 67.6% | 96.8% | 40.1% | 45.9% | 113% | -25.5% (active) | 3.63% (active) | -8.11% (active) | 65% | 92.8% | 88.2% | 89.3% | 64.7% | 46.9% | 83.7% | 76.5% |  | 69.5%
10 | CCCSc1nc(NCCc2c[nH]c3ccccc23)c(C#N)c(-c2ccccc2)n1 | 75% | 35.7 | 64.5% | 107% | 78.2% | 57.1% | 82.5% | 40.4% | 44.7% | 8.87% (active) | 44.5% | 82.1% | 91.8% | 82.1% | 91% | 100% | 100% | 66.8% | 69% | 
11 | O=c1onc(-c2cc3ccccc3nc2Cl)n1-c1cccc2ccccc12 | 19.6% | 29.5 | 38.2% | 78.6% | 50.4% | 29.1% | 90.8% | 33% | 24.5% | 16.8% | 40.6% | 51.4% | 94.8% | 38.6% | 34.4% | 61.8% | 64% | 30% | 15.2% | 
12 | CC(C)CSc1nc(NCCc2c[nH]c3ccccc23)c(C#N)c(-c2ccc(Cl)cc2)n1 | 90.1% | 46.1 | 65.1% | 108% | 67.4% | 50.1% | 113% | 20.6% | 20.8% | 7.81% (active) | 36.3% | 76.2% | 80.5% | 78.3% | 81.7% | 96.2% | 76.4% | 51.6% | 54.7% | 
13 | N#Cc1c(NCc2ccccc2)n[nH]c1Nc1ccccc1 | 20.7% |  | 38.5% | 75.5% | 38.1% | 33.4% | 79% | 18.3% |  |  | 37.3% | 61.1% | 84.4% | 52.9% |  | 89.6% | 66.8% | 84.6% | 59.9% | 50.8%
14 | Cc1ccc2c(c1)nc(-c1ccccc1)n2CC(=O)N=Nc1c(O)[nH]c2ccc(Br)cc12 | -40.5% (active) |  | -90% (active) | -10% (active) | -99.9% (active) | -65.4% (active) | -37.2% (active) | 23.8% | -42.1% (active) | 0.421% (active) | -1.7% (active) | -67.2% (active) | -20.2% (active) | -49.3% (active) | -32% (active) | -78% (active) | -75.2% (active) | -5.01% (active) | -69.6% (active) | -72.3% (active)
15 | COc1ccc(/C=C2\C(=O)Nc3ccc(Cl)cc32)cc1OCc1ccccn1 | 96.2% |  | 5.88% (active) | 63.6% | 12.2% | 24.3% | 120% | 50.8% | 45.7% | 31.4% | 39.5% | 31.6% | 50% | 8.08% (active) | 63.3% | 45.5% | 51.6% |  | 27.3% | 44.3%
16 | CCN1C(=O)N(CC)C2NNC(Sc3c(C(=O)O)c4ccccc4n(C4CCCC4)c3=O)=NC21 (configuration not stated) | 27% |  | 46.8% | 80.1% | 25.7% | 27.5% | 102% | 24.8% | 24.1% | 22.4% | 24.8% | 4.93% (active) | 38.4% | 61.8% | 32.8% | 29.6% | -32.5% (active) | 7.18% (active) | 25.1% | 34.3%
